A short description of test [1]: cAMP Responsive Elements (CRE) small molecule antagonists, cell-based qHTS assay: qHTS cell viability counter screen (AID 2060913). Also: nearly all actives have a fitted effect of over 40% in size. In outline:
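HEK293T CRE-bla, 2,000 cells/well, 18 h preincubation; cpd in DMSO + NKH477 0.25 uM final, 3 h 37 C/5% CO2; LiveBLAzer 2 h RT, then CellTiter-Glo 30 min RT, luminescence.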
A general note: In qHTS, concentration-response curves come from the screen itself.

Test [2] in a line: cAMP Responsive Elements (CRE) small molecule agonists, cell-based qHTS assay: qHTS cell viability counter screen (AID 2060914).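 Also: viability read after 3 h of compound exposure; nearly all actives have a fitted effect of over 50% in size.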 In outline:
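CRE-bla HEK293T cells in 10% dialyzed FBS medium were exposed to compounds for 3 h at 37C after 18 h plating. CellTiter-Glo was then added in the same wells, and luminescence was read after 30 min at room temperature.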

Values joined by “and” are separate entries in the source; they are usually repeats but may differ in a detail not shown here. Equal entries are not always repeated. Inconclusive results are not listed. Active and inactive are the calls of the source. Calls follow the shape of the dose curve; as a rule, active = well fitted cell-killing curve with a large enough effect in the repeat runs; inconclusive = weak or mixed curves, or effect the other way; inactive = flat fitted curve, though single readings scatter.
Potency is read from the fitted curve at half-maximal effect.

With `O=C1CCCC1`, the Potency entry in test [1] and in test [2] was “inactive” throughout.
Turning to `C=CCN1C[C@H](C(=O)N(CCCN(C)C)C(=O)NCC)C[C@@H]2c3cccc4[nH]cc(c34)C[C@H]21`, the Potency result in test [1] and in test [2] was “inactive” throughout.
As to `CCCS(=O)c1ccc2nc(NC(=O)OC)[nH]c2c1` (configuration not stated), the Potency entry in test [1] and in test [2] was “inactive” each time.
`COc1cc(NS(=O)(=O)c2ccc(N)cc2)nc(OC)n1`: the Potency entry in test [1] and in test [2] was “inactive” throughout.
For the compound `COC(=O)c1ccccc1Cl`, the Potency result in test [1] and in test [2] was “inactive” in each case.
On to `OCCN1CCN(CCO)CC1`, for which the Potency entry in test [1] and in test [2] was “inactive” throughout.
With `CCCCCCCCCCCCCCCCCC(=O)OCC(O)CO` (configuration not stated), the Potency result in test [1] and in test [2] was “inactive” in each case.
In the case of `CC(C)CCCCCCc1ccc(O)cc1`, the Potency is 55.4 µM (active) and 27.3 µM (active) in test [1]; 55.4 µM (active) and 30.6 µM (active) in test [2].
Regarding `Cc1ccc(-n2[nH]c(C)c(N=Nc3cccc(-c4cccc(C(=O)O)c4)c3O)c2=O)cc1C`, the Potency result in test [1] and in test [2] was “inactive” in each case.
`c1ccc2nccnc2c1`: the Potency entry in test [1] and in test [2] was “inactive” throughout.
For `C=C(C)C1CC=C(C)CC1` (configuration not stated), the Potency entry in test [1] and in test [2] was “inactive” each time.
Take `CCC(C)SSC(C)CC` (configuration not stated): the Potency entry in test [1] and in test [2] was “inactive” in each case.
`CC(C)(C)NSc1nc2ccccc2s1`: the Potency entry in test [1] and in test [2] was “inactive” each time.
As to `Cc1nnc(C(=O)NC(C)(C)c2nc(C(=O)NCc3ccc(F)cc3)c(O)c(=O)n2C)o1`, the Potency result in test [1] and in test [2] was “inactive” throughout.
Regarding `CC(=O)Nc1ccc(S(=O)(=O)Nc2cc(C)on2)cc1`, the Potency entry in test [1] and in test [2] was “inactive” throughout.
Regarding `Cc1ncc([N+](=O)[O-])n1CC(C)O` (configuration not stated), the Potency entry in test [1] and in test [2] was “inactive” throughout.
With `CCCCOCCOCCO`, the Potency result in test [1] and in test [2] was “inactive” throughout.
In the case of `COS(C)(=O)=O`, the Potency entry in test [1] and in test [2] was “inactive” throughout.
`Cc1cc(SC2=C(O)C[C@@](CCc3ccc(N)cc3)(C(C)C)OC2=O)c(C(C)(C)C)cc1CO`: the Potency entry in test [1] and in test [2] was “inactive” each time.
As to `CC(C)(C)c1cc(CCC(=O)NN)cc(C(C)(C)C)c1O`, the Potency result in test [1] and in test [2] was “inactive” in each case.
Take `C1CCC(SSC2CCCCC2)CC1`: the Potency entry in test [1] and in test [2] was “inactive” each time.
Take `c1ccc2[nH]cnc2c1`: the Potency result in test [1] and in test [2] was “inactive” throughout.
`Cc1ccc(S(=O)(=O)Oc2ccc(N=Nc3ccc(-c4ccc(N=Nc5c(O)ccc6cc(S(=O)(=O)O)cc(S(=O)(=O)O)c56)c(C)c4)cc3C)cc2)cc1`: the Potency entry in test [1] and in test [2] was “inactive” in each case.
With `CCOC(=O)Cc1cccc2ccccc12`, the Potency entry in test [1] and in test [2] was “inactive” each time.
Turning to `Clc1ccc(Nc2nnc(Cc3ccncc3)c3ccccc23)cc1`, the Potency result in test [1] and in test [2] was “inactive” each time.
Take `Nc1cc(N)cc(C(=O)O)c1`: the Potency result in test [1] and in test [2] was “inactive” throughout.
Consider `COc1ccccc1N1CCN(CC(O)COc2cc(OC)c(OC)c(OC)c2)CC1` (configuration not stated), for which the Potency result in test [1] and in test [2] was “inactive” throughout.
Take `CC[C@H](C)[C@H](N)C(=O)O`: the Potency entry in test [1] and in test [2] was “inactive” each time.
For `CC1CN(c2ccccc2)NC1=O` (configuration not stated), the Potency result in test [1] and in test [2] was “inactive” in each case.
Consider `CCN(CC)c1ccc2c(c1)Oc1cc(N(CC)CC)ccc1C21OC(=O)c2ccccc21`, for which the Potency result in test [1] and in test [2] was “inactive” in each case.
On to `CCCCCCCC[Si](OCC)(OCC)OCC`, for which the Potency entry in test [1] and in test [2] was “inactive” each time.
Turning to `CC/C=C\CC1=C(C)CCC1=O`, the Potency entry in test [1] and in test [2] was “inactive” throughout.
As for `CCS(=O)(=O)CCn1c([N+](=O)[O-])cnc1C`, the Potency entry in test [1] and in test [2] was “inactive” in each case.
Take `C=C[Si](C)(C)O[Si](C)(C)C=C`: the Potency entry in test [1] and in test [2] was “inactive” each time.
Consider `O=C(CCCl)NCc1ccccc1`, for which the Potency entry in test [1] and in test [2] was “inactive” throughout.
As for `NC(Cc1c[nH]c2ccccc12)C(=O)O` (configuration not stated), the Potency result in test [1] and in test [2] was “inactive” throughout.
For the compound `O=C1C(N(CO)C(=O)NCO)N(CO)C(=O)N1CO` (configuration not stated), the Potency entry in test [1] and in test [2] was “inactive” in each case.
Consider `Cc1cccc(OCCOc2cccc(C)c2)c1`, for which the Potency result in test [1] and in test [2] was “inactive” in each case.
In the case of `Nc1c(I)cc(I)c(C(=O)N(CCC(=O)O)c2ccccc2)c1I`, the Potency entry in test [1] and in test [2] was “inactive” each time.
Consider `C[C@@H](O)C(=O)O`, for which the Potency result in test [1] and in test [2] was “inactive” in each case.
Regarding `O=C=NC1CCC(CC2CCC(N=C=O)CC2)CC1` (configuration not stated), the Potency result in test [1] and in test [2] was “inactive” each time.
With `CC(=O)CC(=O)Nc1ccccc1C`, the Potency result in test [1] and in test [2] was “inactive” each time.
In the case of `O=[N+]([O-])c1ccc(F)c(Cl)c1`, the Potency result in test [1] and in test [2] was “inactive” each time.
`CCCCCCCC/C=C\CCCCCCCC(N)=O`: the Potency entry in test [1] and in test [2] was “inactive” in each case.
As to `CC(C)=CCC/C(C)=C/CC/C(C)=C/C(=O)OCC(=O)[C@@]1(O)CC[C@H]2[C@@H]3CCC4=CC(=O)C=C[C@]4(C)[C@H]3[C@@H](O)C[C@@]21C`, the Potency result in test [1] and in test [2] was “inactive” throughout.
`IC(I)I`: the Potency result in test [1] and in test [2] was “inactive” throughout.
For the compound `C/C=C/c1ccc(O)c(OC)c1`, the Potency entry in test [1] and in test [2] was “inactive” throughout.
`CCCC(=O)OCCC(C)CCC=C(C)C` (configuration not stated): the Potency result in test [1] and in test [2] was “inactive” throughout.
`C=C1C[C@H]2[C@@H]3C=C(C)C4=CC(=O)CC[C@]4(C)[C@H]3CC[C@]2(C)[C@@]1(OC(C)=O)C(C)=O`: the Potency result in test [1] and in test [2] was “inactive” in each case.
Consider `FC(F)(F)c1ccccc1-n1ccnc1`, for which the Potency entry in test [1] and in test [2] was “inactive” in each case.
On to `[Cl][Bi]([Cl])([c]1ccccc1)([c]1ccccc1)[c]1ccccc1`, for which the values for the Potency in test [1] and in test [2] were 30.5 µM (active) and 43 µM (active), respectively.
